According to PubChem BioAssay (EPA / NIEHS):
“And” between values parts separate entries of the source, which are not always exact repeats. Identical values can stand only once. Where a structure was tested more than once in an assay, its records may differ in their call. The source made the active and inactive calls. Rule for the calls: active = hit-call score of the fitted dose curve at least 0.9, where 1 is the maximum; inactive = score below 0.9.

experiment: CCTE_Simmons_MITO_basal_resp_rate: CCTE's HepG2 Seahorse XF Respirometric Screening Assay at Basal Respiratory State, Simmons Lab (AID 2284001); conditions: actives raise or lower the signal
Protocol: CCTE_Simmons_MITO is cell-based, respirometric assay using HepG2 cells and a Seahorse XF Analyzer to measure oxygen consumption rates over four temporal phases spanning a total of 72 minutes: pre-injection (pre-treatment), basal (following test compound injection), maximal (following FCCP uncoupler injection), and inhibited (following rotenone/antimycin A injection)CCTE_Simmons_MITO_basal_resp_rate is one of 4 assay components calculated from the CCTE_Simmons_MITO assay. It is designed to make measurements of basal respiration using a form of respirometric reporter, as detected with […] signals by Seahorse XF96 technology. Data from the assay component CCTE_Simmons_MITO_basal_resp_rate was analyzed at the endpoint, CCTE_Simmons_MITO_basal_resp_rate_OCR, with bidirectional fitting relative to DMSO as the negative control and baseline of activity. Using a type of respirometric reporter, measures of basal respiration for gain or loss-of-signal activity can be used to understand cellular oxygen consumption as it relates to cellular respiration. To generalize the intended target to other relatable targets, this assay endpoint is annotated to the mitochondria intended target family, where the subfamily is respiration.
Test chemicals were administered as a titrated series of 7 concentrations from 125 nM up to 100 uM [final] prior to kinetic endpoint detection at 6 minute intervals [3 min mix followed by 3 minutes measure] for 72 minutes. Three biological replicates of technical singles were run for every chemical concentration tested. Dimethylsulfoxide [DMSO] was used as the vehicle control. The electron transport chain inhibitor fenpyroximate was used as the positive control for decreased basal respiration and was administered as a titrated series of 6 concentrations from 250 nM up to 2.75 uM [final] with technical triplicates for the top concentration only. The uncoupler 2,4-dintirophenol was used as the positive control for increased basal respiration and was administered as a titrated series of 6 concentrations from 938 nM up to 40 uM [final] with technical triplicates for the top concentration only. A Seahorse XF Analzyer is required to measure the response.

Q: For CCOCN(C(=O)CCl)c1c(C)cccc1CC, which outcome is on record?
A: inactive

Q: With CCC(C)(NC(=O)c1cc(Cl)c(C)c(Cl)c1)C(=O)CCl (stereo unspecified) as the compound, how does the outcome read?
A: inactive

Q: For Oc1ccc(Cl)cc1Cc1ccccc1, which AC50 is on record?
A: 18.3 µM (active) and 24 µM (active)

Q: For Oc1cc(Cl)ccc1Oc1ccc(Cl)cc1Cl, which outcome is on record?
A: inactive

Q: What about the AC50 of the same compound?
A: 21 µM (active)

Q: With O=C(O)CCCOc1ccc(Cl)cc1Cl as the compound, how does the AC50 read?
A: 32.5 µM (active)

Q: With CCOC1Oc2ccc(OS(C)(=O)=O)cc2C1(C)C (stereo unspecified) as the compound, how does the AC50 read?
A: 33.5 µM (active)

Q: With N#Cc1c(Cl)c(Cl)c(Cl)c(C#N)c1Cl as the compound, how does the AC50 read?
A: 22.9 µM (active)

Q: With CC[C@H](C)[C@H]1O[C@]2(C=C[C@@H]1C)C[C@@H]1C[C@@H](C/C=C(\C)[C@@H](O[C@H]3C[C@H](OC)[C@@H](O[C@H]4C[C@H](OC)[C@@H](O)[C@H](C)O4)[C@H](C)O3)[C@@H](C)/C=C/C=C3\CO[C@@H]4[C@H](O)C(C)=C[C@@H](C(=O)O1)[C@]34O)O2 (tested in a mixture with another compound) as the compound, how does the AC50 read?
A: 24.7 µM (active)

Q: With C#CCN1C(=O)COc2cc(F)c(N3C(=O)C4=C(CCCC4)C3=O)cc21 as the compound, how does the AC50 read?
A: 64.9 µM (active)

Q: With O=C(O)COc1ccc(Cl)cc1Cl as the compound, how does the outcome read?
A: inactive

Q: With CCC(C)Nc1c([N+](=O)[O-])cc(C(C)(C)C)cc1[N+](=O)[O-] (stereo unspecified) as the compound, how does the outcome read?
A: inactive

Q: Which AC50 does the source give for CC1(c2ccc(Oc3ccccc3)cc2)OC(=O)N(Nc2ccccc2)C1=O (stereo unspecified) here?
A: 4.7 µM (active)

Q: For CCCN(CCOc1c(Cl)cc(Cl)cc1Cl)C(=O)n1ccnc1, which AC50 is on record?
A: 11.2 µM (active)

Q: For COP(=S)(OC)Oc1ccc([N+](=O)[O-])cc1, which outcome is on record?
A: inactive

Q: For CC(C)(C)C(O)/C(=C\c1ccc(Cl)cc1Cl)n1cncn1 (stereo unspecified), which AC50 is on record?
A: 15.8 µM (active)
